Screens as filed in PubChem BioAssay.
An excerpt weighted towards active compounds, which were near 0.9% of everything screened.
Mtb BioA inh: M. tuberculosis BioA enzyme inhibitors, primary screen, biochemical, plate reader, single point, HTS | purified M. tuberculosis BioA enzyme | inhibition, % at 9.99 µM | hit rate 0.096% among 360,000; in the data active means inhibition above about 40%
Rv3671c protease: Rv3671c serine protease inhibitors, primary screen, biochemical, fluorescence polarization, M. tuberculosis H37Rv; hit rate 0.048% among 320,000; AID 2606, 2010; P9WHR9; inhibition, % at 5.96 µM; in the data active means inhibition above about 38%;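 further: extracellular domain of Rv3671c used as enzyme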
RecA splice inh: Mtb RecA intein splicing inhibitors, primary screen, biochemical, fluorescence, HTS; hit rate 0.75% among 290,000; cell-free RecA intein splicing; inhibition, % (no concentration beside the values); in the data active means inhibition above about 30%
FadD28 binding: inhibitors of FadD28 bisubstrate probe binding, primary screen, biochemical, fluorescence polarization, single point | Mycobacterium tuberculosis FadD28 fatty-acid-AMP ligase | inhibition, % at 12.5 µM | hit rate 0.22% among 360,000; in the data active means inhibition above about 8.5%, passing the limit was not always enough
TcdB inh: TcdB glycohydrolase inhibitors, primary screen, biochemical, single point, plate reader | hit rate 0.24% among 350,000 | TcdB glycohydrolase enzymatic assay | inhibition, % at 9.99 µM | Toxin B (Clostridioides difficile), P18177; in the data active means inhibition above about 10%
Target sequence (P18177 whole entry, looked up): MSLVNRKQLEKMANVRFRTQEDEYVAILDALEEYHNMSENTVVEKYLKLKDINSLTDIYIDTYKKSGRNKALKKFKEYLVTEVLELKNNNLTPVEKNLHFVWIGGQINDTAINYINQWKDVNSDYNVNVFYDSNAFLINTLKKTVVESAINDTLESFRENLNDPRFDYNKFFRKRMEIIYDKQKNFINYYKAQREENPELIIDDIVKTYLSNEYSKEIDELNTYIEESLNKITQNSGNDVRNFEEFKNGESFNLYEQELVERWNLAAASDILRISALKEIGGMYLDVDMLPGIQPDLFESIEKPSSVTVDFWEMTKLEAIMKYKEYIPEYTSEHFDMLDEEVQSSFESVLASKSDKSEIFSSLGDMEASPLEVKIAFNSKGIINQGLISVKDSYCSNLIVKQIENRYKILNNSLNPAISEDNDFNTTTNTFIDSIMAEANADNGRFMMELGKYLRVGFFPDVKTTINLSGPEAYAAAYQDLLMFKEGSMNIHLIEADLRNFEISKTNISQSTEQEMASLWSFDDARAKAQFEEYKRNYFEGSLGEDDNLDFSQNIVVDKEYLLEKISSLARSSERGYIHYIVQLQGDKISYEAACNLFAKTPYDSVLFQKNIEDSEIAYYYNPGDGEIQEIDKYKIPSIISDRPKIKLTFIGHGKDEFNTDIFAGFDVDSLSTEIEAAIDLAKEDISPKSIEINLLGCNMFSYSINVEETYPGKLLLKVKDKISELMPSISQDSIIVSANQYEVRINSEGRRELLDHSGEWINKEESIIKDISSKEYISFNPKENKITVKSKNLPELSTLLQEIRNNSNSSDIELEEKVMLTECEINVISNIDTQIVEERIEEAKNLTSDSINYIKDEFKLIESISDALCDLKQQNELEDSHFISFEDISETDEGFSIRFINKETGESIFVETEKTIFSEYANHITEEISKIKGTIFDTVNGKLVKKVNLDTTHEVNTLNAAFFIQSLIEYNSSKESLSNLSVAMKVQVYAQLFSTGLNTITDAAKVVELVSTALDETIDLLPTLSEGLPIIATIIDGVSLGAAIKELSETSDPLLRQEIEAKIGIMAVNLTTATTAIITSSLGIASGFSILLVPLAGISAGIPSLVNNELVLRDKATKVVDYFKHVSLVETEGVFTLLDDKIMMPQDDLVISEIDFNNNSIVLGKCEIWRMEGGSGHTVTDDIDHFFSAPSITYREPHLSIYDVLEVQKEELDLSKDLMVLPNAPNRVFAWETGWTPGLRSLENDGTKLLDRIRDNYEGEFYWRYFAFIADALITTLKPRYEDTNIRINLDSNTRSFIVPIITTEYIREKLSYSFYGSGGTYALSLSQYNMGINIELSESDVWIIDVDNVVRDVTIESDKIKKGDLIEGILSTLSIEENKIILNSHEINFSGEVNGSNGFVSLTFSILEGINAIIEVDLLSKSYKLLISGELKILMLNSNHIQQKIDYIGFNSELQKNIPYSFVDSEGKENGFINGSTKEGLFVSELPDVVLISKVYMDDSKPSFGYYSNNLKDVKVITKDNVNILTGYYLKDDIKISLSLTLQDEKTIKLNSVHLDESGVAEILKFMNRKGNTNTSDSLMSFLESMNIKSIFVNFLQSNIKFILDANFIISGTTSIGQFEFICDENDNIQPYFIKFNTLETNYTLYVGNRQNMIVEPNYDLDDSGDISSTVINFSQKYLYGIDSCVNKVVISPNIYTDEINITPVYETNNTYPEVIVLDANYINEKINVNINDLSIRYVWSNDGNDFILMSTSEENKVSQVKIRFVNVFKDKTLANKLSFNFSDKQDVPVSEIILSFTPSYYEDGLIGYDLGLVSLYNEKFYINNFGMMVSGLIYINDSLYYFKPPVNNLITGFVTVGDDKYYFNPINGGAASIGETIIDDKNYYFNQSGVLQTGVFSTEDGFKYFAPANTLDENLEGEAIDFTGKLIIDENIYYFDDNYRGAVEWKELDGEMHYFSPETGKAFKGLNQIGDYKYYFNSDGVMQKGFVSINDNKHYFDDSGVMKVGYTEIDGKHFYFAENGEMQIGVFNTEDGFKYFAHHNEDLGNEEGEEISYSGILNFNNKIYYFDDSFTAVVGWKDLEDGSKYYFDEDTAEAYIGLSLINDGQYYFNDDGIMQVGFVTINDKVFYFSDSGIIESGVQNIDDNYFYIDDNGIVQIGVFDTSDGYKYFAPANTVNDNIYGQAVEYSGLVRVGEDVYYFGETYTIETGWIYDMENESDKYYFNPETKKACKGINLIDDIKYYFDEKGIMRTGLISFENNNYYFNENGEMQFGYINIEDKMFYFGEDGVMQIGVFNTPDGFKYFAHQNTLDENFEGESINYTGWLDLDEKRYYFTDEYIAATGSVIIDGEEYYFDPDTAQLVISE
UGM FP inh: M. tuberculosis UGM enzyme inhibitors, primary screen, biochemical, fluorescence polarization, single point; UDP-galactopyranose mutase (Mycobacterium tuberculosis (strain ATCC 25618 / H37Rv)), …; AID 504406, 2011; hit rate 0.06% among 320,000; inhibition, % at 10 µM; purified UGM, fluorescence polarization probe displacement; in the data active means inhibition above about 10%, passing the limit was not always enough
Numbers stand for hits; - = inactive; . = not tested or not shown.

SMILES	Mtb BioA inh	Rv3671c protease	RecA splice inh	FadD28 binding	TcdB inh	UGM FP inh
Cc1ccc(S(=O)(=O)N(C)C[C@@H]2Oc3ccc(NC(=O)CCCCCC(=O)Nc4ccccc4N)cc3C(=O)N([C@@H](C)CO)C[C@@H]2C)cc1	.	.	.	.	-	.
O=c1c2ccccc2nc2n1CCC2	.	-	51	-	.	-
O=C(c1ccc(F)cc1)N1CC2(C1)[C@@H](c1ccccc1)[C@@H](CO)N2Cc1ccccn1	.	.	.	.	-	.
S=C(NCCN1CCOCC1)Nc1ccc(Nc2ccccc2)cc1	-	-	-	-	31	-
Cc1cnc([N+](=O)[O-])n1CCOC(=O)NC(=O)c1ccc(F)cc1	.	-	-	-	32.3	-
COc1ccc(OC)c(N2C(=O)NC(=O)/C(=C\c3ccc([N+](=O)[O-])s3)C2=O)c1	-	-	-	23.4	-	-
O=C(c1cccc(F)c1)N1CC2(C1)[C@H](c1ccccc1)[C@H](CO)N2C(=O)C1CC1	.	.	.	.	-	.
CCOC(=O)CSc1n[nH]c(NC(=O)c2cccc(C(F)(F)F)c2)n1	-	-	50	-	.	-
COC(=O)C(C(=O)OC)C(CC(=O)c1ccc(Br)cc1)c1ccccc1 (stereo not given)	-	.	.	-	14	.
Cc1c(C(=O)O)cccc1-c1ccc(/C=N/Nc2ccc(Br)cc2)o1	57	-	-	17	.	-
Oc1ccc(/C=N/Nc2ccnc3cc(Cl)ccc23)c(O)c1O	-	-	.	-	-	-
NC(=O)c1cc(-c2csc(NCCc3ccccc3)n2)ccc1O	-	-	.	15	-	-
O=C(CCNC(=O)c1ccccc1Cl)N/N=C\c1ccc(O)cc1	-	-	-	-	15	-
CCCN(C)C[C@H]1Oc2ncc(C#CC3CC3)cc2C(=O)N([C@@H](C)CO)C[C@@H]1C	-	.	.	.	.	.
C/C=C/c1ccc([C@@H]2[C@@H](CO)N(C(=O)C3CCC3)C23CN(C(=O)NC(C)C)C3)cc1	.	.	.	.	-	.
CO[C@@H]1CN(C)C(=O)c2ccc(NC(=O)Nc3cccc(F)c3)cc2OC[C@@H](C)N(C(=O)Nc2c(C)noc2C)C[C@@H]1C	.	.	.	.	-	.
COc1cc(Br)c(C2C(C#N)=C(N)Oc3n[nH]c(-c4cccnc4)c32)cc1OC (stereo not given)	.	-	56.5	-	-	-
CCC(C)NC(=O)c1c(N)n(CC2CCCO2)c2nc3ccccc3nc12 (stereo not given)	-	-	-	-	.	-
CN(C)C(=O)c1ccc2c(c1[N+](=O)[O-])C(=O)c1ccccc1C2=O	.	-	54.7	-	.	-
COC(=O)[C@@H]1[C@@H](C(=O)OC)C2(c3ccccc3-c3ccccc32)N(c2ccc(Cl)cc2)N1C#N	-	-	51.2	-	-	-
Cc1ccc([N+](=O)[O-])cc1-c1[nH]c(-c2ccc(O)c(O)c2)nc1-c1ccccc1	-	-	-	12.9	.	-
O=C(CCn1cnc2ccccc21)N/N=C/c1ccc(O)cc1	-	-	-	-	14	-
CCc1cc(/C(Cc2ccccn2)=N\O)c(O)cc1O	-	-	-	-	15.5	-
Cc1noc(C)c1NC(=O)Nc1ccc2c(c1)CC(=O)N([C@@H](C)CO)C[C@@H](C)[C@H](CN(C)C(=O)Nc1ccc3c(c1)OCO3)O2	-	.	.	.	-	.
CC(C)C1Nc2ccc(C(=O)O)cc2C2C=CCC21 (stereo not given)	.	-	-	9.3	-	-
SMILES	Mtb BioA inh	Rv3671c protease	RecA splice inh	FadD28 binding	TcdB inh	UGM FP inh
O=C(CSC1=NCCS1)Nc1ccc(S(=O)(=O)N2CCCCCC2)cc1	-	-	33	-	.	-
COC(=O)C1OC2(OC1C(=O)OC)c1ccccc1-c1ccccc12 (stereo not given)	-	-	-	-	.	-
Cc1ccccc1NS(=O)(=O)c1ccc(OCC(=O)N2CCCCC2)cc1	-	-	-	-	10.8	-
O=c1c2ccccc2nc2n1CCCCC2	-	-	-	-	.	-
C/C(=N\N=C(/N)SC1CC(=O)N(c2ccc(Br)cc2)C1=O)c1cccs1 (stereo not given)	-	-	-	10.5	-	-
CCc1ccc(CC2S/C(=C(\C#N)C(C)=O)NC2=O)cc1 (stereo not given)	-	-	-	-	.	-
CO[C@H]1CN(C)C(=O)c2cc(NC(=O)Nc3ccccc3)ccc2OC[C@@H](C)N(C(=O)CC2CC2)C[C@H]1C	-	.	.	.	.	.
CCCC#Cc1cnc2c(c1)C(=O)N([C@H](C)CO)C[C@H](C)[C@H](CN(C)C(=O)C1CCOCC1)O2	-	.	.	.	-	.
COc1cc(NS(=O)(=O)c2ccc(Nc3nc(-c4cccc([N+](=O)[O-])c4)cs3)cc2)nc(OC)n1	-	-	-	17.1	-	-
CCNC(=O)c1ccc(CSc2ccc(Cl)cc2)cc1	-	-	-	-	-	-
O=C(CSc1nnc(Cc2ccccc2)o1)Nc1ccccc1	.	-	-	-	-	-
C[C@@H]1CCCCO[C@H](CN(C)S(=O)(=O)c2ccc(Cl)cc2)[C@H](C)CN([C@@H](C)CO)C(=O)c2cc(NS(C)(=O)=O)ccc2O1	-	.	.	.	-	.
CN1C(=O)c2cc(NC(=O)c3ccccc3F)ccc2OC[C@H]2O[C@H](CC(=O)NCc3ccc4c(c3)OCO4)CC[C@H]21	-	.	.	.	-	.
COc1cc(/C=N/n2cc(-c3ccccc3)[nH]c2=S)cc(OC)c1O	-	-	-	-	-	-
COC1C(OC(=O)c2ccc(C)[nH]2)C(O)C(Oc2ccc3c(O)c(NC(=O)c4ccc(O)c(CC=C(C)C)c4)c(=O)oc3c2Cl)OC1(C)C (stereo not given)	-	-	.	19.8	-	-
N#Cc1c(C#N)c(-c2ccccc2)n(-c2ccc(C(=O)O)cc2)c1N	-	-	-	12.2	.	-
O=C(Nc1ccc2c(c1)OCO2)N[C@@H]1CC[C@@H](CCNC(=O)C2CCCC2)O[C@H]1CO	-	.	.	.	-	.
CC(=O)N1[C@@H]2Cn3c(cccc3=O)[C@H]1[C@@H](C(=O)N[C@H](C)c1ccccc1)[C@@H]2CO	.	.	.	.	-	.
Cc1noc(C)c1S(=O)(=O)Nc1ccc2c(c1)C(=O)N([C@@H](C)CO)C[C@H](C)[C@H](CN(C)C(=O)C1CCCCC1)OCCCC[C@H](C)O2	-	.	.	.	-	.
CCC(=O)N(C)C[C@@H]1Oc2cc(-c3ccccc3F)ccc2S(=O)(=O)N([C@H](C)CO)C[C@H]1C	-	.	.	.	-	.
Cc1c(Cl)cccc1NS(=O)(=O)c1ccc2c(c1)C1C=CCC1C(c1ccc(C(=O)O)cc1)N2 (stereo not given)	.	-	.	28	.	-
COc1ccc(NS(=O)(=O)c2ccc3c(c2)[C@H]2C=CC[C@H]2[C@@H](c2ccc(C(=O)O)cc2)N3)cc1	-	-	-	32	-	-
CCOC(=O)c1c(NC(=O)CSc2nncs2)sc(C)c1-c1ccccc1	.	-	-	-	-	-
C/C=C/c1ccc2c(c1)O[C@@H](CN(C)C(=O)Nc1ccccc1)[C@@H](C)CN([C@@H](C)CO)S2(=O)=O	-	.	.	.	-	.
CC=Cc1ccc2n(c1=O)C[C@@H]1[C@@H](CO)[C@H](C(=O)N[C@H](C)c3ccccc3)[C@H]2N1CC1CC1 (mixture of isomers)	-	.	.	.	-	.
